The panel holds about 83,000 compounds, 20% with a hit somewhere; the sample as a whole holds those more often.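 48-hour exposure, single concentration, 96-well plates; percent growth endpoint where 0 means no net growth. Active: below 10.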 A number with no mark means an inactive call. The source made the active and inactive calls.

The assay concerns KM12 colon. Kind of assay: NCI-60 one-dose screen, 48 h (100 = growth as untreated, 0 = no growth, -100 = all killed). As to conditions: 10 µM unless noted.
In the case of `CC[C@@H](C)[C@H](NC(=O)Cn1cc(CNC(=O)[C@@H](NC(=O)OCc2ccccc2)C(C)C)nn1)C(=O)O`, the growth was 109%.
As to `COc1cc(/C=C/C(=O)c2ccc(Nc3nc(NCCO)nc(N4CCOCC4)n3)cc2)cc(OC)c1OC`, the growth was 7.4% (active).
Next, `Cc1ccccc1CNC(=O)C1CN(c2ccc(Cl)cc2)N(c2ccc(Cl)cc2)C1=O` (stereo not given): 87.2%; `COc1ccc(Cn2c(Br)c3c(c2-c2cc(OC)c(OC)c(OC)c2)CCc2sc(NC(C)=O)nc2-3)cc1`: 30.4%; `CC(C)(C)c1ccc(C2CC(=O)C3=C(C2)Nc2ccccc2N(C(=O)c2ccccc2Cl)C3c2ccc(F)cc2)cc1` (stereo not given): 9.1% (active).
As to `CCOC(=O)c1ccc(N=Cc2sc(=O)[nH]c2O)cc1`, the growth is 103%.
Next, `COC(=O)/C(CCC=C(C)C)=C1\[C@@H](OC(C)=O)C[C@@]2(C)[C@H]1C[C@@H](O)[C@H]1[C@@]3(C)CC[C@H](NCc4ccccc4)[C@@H](C)[C@@H]3CC[C@@]12C`: 72.9%; `Cc1cccc2c(=O)c3c(sc12)c(NCCCNCCO)nc1ccccc13`: 33.6%; `C[C@@H](C(=O)NCCCC#Cc1cnc(Nc2ccc(C#N)cc2)nc1NC1CC1)N(C)C(=O)/C=C/CN(C)C`: 17.7%.
Consider `COc1ccc(/C=c2\sc3n(c2=O)NC2C(N=3)N(C)C(=O)N2C)cc1` (stereo not given), for which the growth is 95.2%.
Next, `Cn1cc([C@@H]2Nc3ccc4[nH]ncc4c3[C@H]3[C@H]4CCC(C4)[C@H]32)c(C(F)(F)F)n1`: 36.5%.
Next, `COc1cc2cc3c(=O)n4c(cc5cc(OC)ncc54)c(=O)n3c2cn1`: 105%.
`COc1ccccc1C(=O)/C=C/c1ccccc1`: the growth is 55.2%.
Turning to `CCCc1c(C)c2sc(=O)[nH]c2[nH]c1=O`, the growth was 105%.
In the case of `Clc1ccc(Nc2scc3[n+]2CCC3)cc1`, the growth is 97.8%.
In the case of `CNCCNc1nc2ccccc2c2c(=O)c3cc(F)ccc3sc12` it was -33.8% (active).
In the case of `O=C(Nc1ccc(Cl)cc1)c1cc2ccccc2cc1OP(=O)(O)O` it was 56.2%; in that of `COc1cc(C=C2C(=O)N(C)C(=O)N(C)C2=O)cc(CN2CCCCC2)c1O`, 103%.
For `O=C(Nc1ncc(Cc2cccc(C(F)(F)F)c2)s1)C1COc2ccccc2O1` (stereo not given), the growth was 76%.
Next, `Cc1c(-c2noc(-c3ccc([N+](=O)[O-])cc3)n2)no[n+]1[O-]`: 92.2%.
In the case of `O=C(N/N=C/c1ccccc1Cl)C(=O)Nc1cccc(C(F)(F)F)c1` it was 103%.
Next, `O=C(NC1CCN(Cc2ccccc2)CC1)c1cc2nc(-c3ccc(Cl)s3)cc(C(F)(F)F)n2n1`: 37.1%; `COc1cccc(-c2nn(C)c3sc(C(=O)NCCN4CCN(c5ccccc5F)CC4)cc23)c1`: 54.2%.
Take `COc1ccc(C(=O)C2CC2c2ccc(Cl)cc2)cc1` (stereo not given): the growth was 68.7%.
As for `Nc1ccc(C2c3ccccc3Oc3ccccc32)cc1`, the growth was 103%.
